# Laboratory results taken from PubChem BioAssay (NCATS).
# Results filed as inconclusive are left out. Where a call stands in place of a potency, no number is given. Calls of active or inactive are those of the source. Unless noted, the call rests on the fitted dose curve; in most records, active means well fitted curve in the direction sought with a large enough effect; inconclusive means small, poorly fitted or top-dose-only effect, or another doubt; inactive means no such curve, though single readings can be large; an effect the other way counts as inactive or inconclusive.
# Columns and labels:
# [1] = HPAF-II 24hr Apoptosis Induction qHTS against the NCATS CANVASS Library (AID 1347356)
# Outline: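 Caspase-Glo 3/7 luminescence, read after 15 min room-temperature development, measures apoptosis in HPAF-II cells treated 24 h at 37 degrees C with an 11-point concentration series; 500 cells/well; doxorubicin control.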
# [2] = HPAF-II 12hr Apoptosis Induction qHTS against the NCATS CANVASS Library (AID 1347358)
# Outline: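 Caspase-3/7 activation by DEVD-substrate luminescence (Caspase-Glo 3/7, 15 min, room temperature) after a 12-hour compound exposure in 11 concentrations, of HPAF-II pancreatic cells seeded at 500/well in DMEM with 10% FBS.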
# [3] = HPAF-II 18hr Apoptosis Induction qHTS against the NCATS CANVASS Library (AID 1347360)
# Outline: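 Seed HPAF-II cells at 500/well in DMEM + 10% FBS, pin-transfer compounds, incubate 18 hours at 37 degrees C/5% CO2, add Caspase-Glo 3/7 reagent, wait 15 min, read luminescence.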
# [4] = qHTS for ATAD5 Agonist screened against the NCATS CANVASS Library (AID 1347367);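 further: luciferase reporter driven by ATAD5 which rises upon DNA damage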
# Outline: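 HEK293T-ATAD5 luc reporter; 2000 cells/well; 5hr settle; cpd 11-pt qHTS; 16hr 37C 5% CO2 dark; viability by CellTiter-Fluor (AFC fluorescence); then luciferase luminescence, 30min RT.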
# [5] = MCF7 Cancer Cell Toxicity qHTS against the NCATS CANVASS Library (AID 1347369)
# Outline: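 Cells seeded at 500/well, then compound pinned. Plates incubated 72 hr at 37C, 5% CO2. CellTiterGlo added; luminescence read.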
# [6] = target: Nuclear receptor subfamily 1 group I member 3 (Homo sapiens) (UniProt Q14994); assay: qHTS for Constitutive Androstane Receptor (CAR) Agonist screened against the NCATS CANVASS Library (AID 1347373);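 further: every well also contained 1.5 µM PK11195 alongside the test compound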; further: potency means the concentration at half of the fitted maximal effect
# Chain of Nuclear receptor subfamily 1 group I member 3 (Homo sapiens) (Q14994 whole entry, looked up): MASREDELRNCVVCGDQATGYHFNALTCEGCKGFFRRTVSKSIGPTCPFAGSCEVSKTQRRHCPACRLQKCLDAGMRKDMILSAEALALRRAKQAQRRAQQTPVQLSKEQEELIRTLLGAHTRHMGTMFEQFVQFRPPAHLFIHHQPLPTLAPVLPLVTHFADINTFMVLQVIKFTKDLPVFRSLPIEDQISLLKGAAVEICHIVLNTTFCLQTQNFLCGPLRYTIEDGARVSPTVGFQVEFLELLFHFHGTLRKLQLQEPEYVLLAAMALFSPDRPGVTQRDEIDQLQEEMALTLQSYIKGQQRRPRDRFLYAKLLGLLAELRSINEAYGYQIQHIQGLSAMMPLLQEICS
# Outline: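 Agonist mode with 1.5uM PK11195 present: compounds for 24hr on HepG2-hCAR-CYP2B6 cells. CellTiter-Fluor fluorescence (ex 405, em 540 nm) gives viability; ONE-Glo luminescence reports CAR activation.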
# [7] = qHTS for Hypoxia signaling pathway (HIF-1) agonists against the NCATS CANVASS Library (AID 1347375)
# Outline: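 Beta-lactamase reporter under HRE control in ME-180 cells; compounds (11-point qHTS series) added after 5 hrs plating, then 17 hrs at 37C. FRET substrate read after 2 hr; same-well CellTiter-Glo luminescence gave viability and normalization.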
# [8] = DH5-alpha competent E. coli microbial cell viability qHTS against the NCATS CANVASS Library (AID 1347377); settings: outcome: dose series up to 46.1 µM unless noted
# Outline: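 Bacterial viability as ATP-dependent luminescence (BacTiter-Glo), read after overnight 37 °C exposure of DH5-alpha competent E. coli to compounds in 11-point titration.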
# [9] = qHTS for H2AX Agonists against the NCATS CANVASS Library (AID 1347378);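 further: phospho-H2AX S139 level in CHO-K1 lysates by TR-FRET emission ratio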; further: potency means the concentration at half of the fitted maximal effect
# Outline: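 CHO-K1, 1000 cells/well, o/n 37C; cpd several conc, 3 hr 37C, 0.76% DMSO; lyse 30 min RT; cryptate anti-pH2AX(S139) + d2 anti-H2AX, 24 hr RT; HTRF 665/620.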
# [10] = qHTS for Inflammasome Signaling Inhibitors: IL-1-beta AlphaLISA screen against the NCATS CANVASS Library (AID 1347379);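 further: human THP-1 cells primed with LPS then triggered with ATP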;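 on activity change, negative = inhibition: secreted IL-1B measured as AlphaLISA emission at 615 nm; lower signal means less IL-1B release which is the wanted effect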;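 on potency: secreted IL-1B measured as AlphaLISA emission at 615 nm; potency means the concentration at half of the fitted maximal effect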
# Outline: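 Secreted IL-1B from human THP-1 cells quantified by AlphaLISA 16 hr after compound addition (final up to 57.5 uM). A 1 hr compound pretreatment preceded inflammasome activation with 250 ng/mL LPS plus 1.25 mM ATP (final).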
# [11] = qHTS for activators of dead-cell proteases activity screened against the NCATS CANVASS Library (AID 1347392);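 further: luminescence from protease leaking out of membrane-damaged cells cleaving impermeant substrate; rising signal means more cytotoxicity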
# Outline: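 HepG2, 2000 cells/well, 18 h attach; cpd 11-pt, 5 h 37C 5% CO2; CytoTox-Glo (AAF-aminoluciferin) 15 min RT; luminescence read.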
# [12] = HEK293 18hr Apoptosis Induction qHTS against the NCATS CANVASS Library (AID 1347357)
# Outline: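 Cells seeded at 500/well in DMEM + 10% FBS. Compounds pinned, 11 concentrations. 18 h, 37 degrees C/5% CO2. Caspase-Glo 3/7 added, 15 min RT dark, luminescence read.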
# [13] = HEK293 24hr Apoptosis Induction qHTS against the NCATS CANVASS Library (AID 1347359)
# Outline: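 HEK293 cells, 500 per well, exposed to an 11-point compound series for 24 hours at 37 degrees C. Caspase 3/7 activity read by Caspase-Glo luminescence (DEVD substrate) after 15 min at room temperature.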
# [14] = qHTS to identify inhibitors of the type 1 interferon - major histocompatibility complex class I in skeletal muscle: primary screen against the NCATS Mechanism Interrogation Plate v5.0 (MIPE) Libary (AID 1347411); further: potency means the concentration at half of the fitted maximal effect; nearly all actives have a fitted effect of over 65% in size
# Outline: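 Luminescence from CRISPR HiBit-tagged endogenous HLA-B in human myoblasts reported MHC class I level after 24 h of IFN-beta (4 ng/ml) plus compound. Compounds ran as 11-point 1:3 series, top 46 uM final.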
# [15] = Primary qHTS for inhibitors of nuclear receptor binding SET domain protein 2 (NSD2) in an isogenic RCH-ACV NSD2 p.E1099K mutant (9B) (AID 1645876); further: potency means the concentration at half of the fitted maximal effect; nearly all actives have a fitted effect of over 70% in size
# [16] = Primary qHTS for inhibitors of nuclear receptor binding SET domain protein 2 (NSD2) in an RCH-ACV wild type WT cells (2C) (AID 1645877); further: potency means the concentration at half of the fitted maximal effect; nearly all actives have a fitted effect of over 70% in size
# [17] = target: Glutathione peroxidase 1 (Homo sapiens) (UniProt P07203); assay: Primary qHTS Assay for Inhibitors of Recombinant Selenoprotein Glutathione Peroxidase 1 (GPX1) (AID 1845191); further: nearly all actives have a fitted effect of over 65% in size
# Chain of Glutathione peroxidase 1 (Homo sapiens) (P07203 whole entry, looked up): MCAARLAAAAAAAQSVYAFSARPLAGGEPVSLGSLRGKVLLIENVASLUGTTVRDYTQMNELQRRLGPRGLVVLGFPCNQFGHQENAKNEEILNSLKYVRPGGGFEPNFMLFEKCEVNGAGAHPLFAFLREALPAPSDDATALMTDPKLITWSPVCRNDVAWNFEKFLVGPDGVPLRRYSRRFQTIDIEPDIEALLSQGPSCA
# Outline: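 GR-coupled readout: NADPH consumption tracked by fluorescence, ex 340/em 450 nm, at t=0 and after 15 min at RT. Final mix 10 nM GPX1, 1 mM GSH, 0.5 mM CHP, 0.5 mM NADPH, 100 nM GR, 0.01% BSA, following 30 min enzyme–compound preincubation.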
# [18] = target: Phospholipid hydroperoxide glutathione peroxidase GPX4 (Homo sapiens) (UniProt P36969); assay: Primary qHTS Assay for Inhibitors of Recombinant Selenoprotein Glutathione Peroxidase 4 (GPX4) (AID 1845192); settings: outcome: dose series up to 50 µM unless noted; further: nearly all actives have a fitted effect of over 65% in size
# Chain of Phospholipid hydroperoxide glutathione peroxidase GPX4 (Homo sapiens) (P36969 whole entry, looked up): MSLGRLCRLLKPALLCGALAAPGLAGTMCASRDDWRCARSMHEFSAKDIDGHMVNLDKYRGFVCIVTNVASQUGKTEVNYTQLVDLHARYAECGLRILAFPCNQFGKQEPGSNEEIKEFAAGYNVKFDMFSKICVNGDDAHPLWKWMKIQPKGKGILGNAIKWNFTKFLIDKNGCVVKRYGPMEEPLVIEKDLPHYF
# Outline: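 Steps: GPX4 plus compound, 30 min RT; add GR/GSH/NADPH master mix; start with cumene hydroperoxide; read 340/450 nm fluorescence at 0 and 15 min. Finals were 200 nM GPX4, 1 mM GSH, 0.5 mM CHP, 0.5 mM NADPH, 100 nM GR.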
# [19] = qHTS drug screen for cell cycle checkpoint inhibitors in PARPi-resistant BRCA-mutant ovarian cancer cell lines. (AID 1963452; calls by dose curve; further: potency means the concentration at half of the fitted maximal effect); settings: PEO1/OlaR viability, CellTiter-Glo luminescence, 96 h; for Z-AUC: stronger effect = lower value
# Outline: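 PEO1, PEO4 and PEO1/OlaR ovarian cancer cells, 600 per well, exposed 96 h at 37C to a dilution series. Viability read by CellTiter-Glo luminescence, normalized to DMSO and empty wells; activity summarized as Z-AUC.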
# [20] = qHTS assay to identify inhibitors of the type 1 interferon - major histocompatibility complex class I in skeletal muscle: Counter screen cell viability and HiBit confirmation (AID 1347412); settings: iHSKM muscle cells + IFN-b, HiBiT or CellTiter-Glo, 24 h; for Potency: HiBiT; for activity change, negative = inhibition: Viability, at 45.9 µM (top of the series); further: potency means the concentration at half of the fitted maximal effect; on all read-outs here: nearly all actives have a fitted effect of over 60% in size
# Outline: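 Luminescence read-out: Nano-Glo HiBiT lytic signal from C-terminally HiBiT-tagged HLA-B in CRISPR-edited human myoblasts, plus CellTiter Glo ATP as viability counter screen. IFN-beta 4.0 ng/ml; 24 hrs treatment at 37 C, 5% CO2.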
# [21] = measured here: PEO1 parental Z-AUC
structure (smiles),measurement,setting,value
CO[C@@H]1[C@H](O)[C@@H](C)O[C@@H](OC[C@@H]2C(C)OC(=O)/C=C/[C@H](C)C(O[C@@H]3O[C@H](C)CC4(OC(=O)O[C@@H]4C)C3O)[C@@H](C)CC(C)C(=O)/C=C/[C@H]3OC23)[C@@H]1OC (some centres undefined),outcome,[1],inactive
same,Potency,[2],inactive
same,Potency,[3],inactive
same,Potency,[4],inactive
same,Potency,[5],inactive
same,Potency,[6],inactive
same,outcome,[7],inactive
same,outcome,[8],inactive
same,Potency,[9],inactive
same,Potency,[10],inactive
same,Potency,[11],inactive
CC(C)[C@@H]1CC(=O)c2coc3c2[C@H]1C[C@@H](C)C3=O,outcome,[1],inactive
same,Potency,[12],inactive
same,Potency,[2],inactive
same,Potency,[13],inactive
same,Potency,[3],inactive
same,Potency,[4],inactive
same,Potency,[5],inactive
same,Potency,[6],inactive
same,outcome,[7],inactive
same,outcome,[8],inactive
same,Potency,[9],inactive
same,Potency,[10],inactive
same,Potency,[11],inactive
COc1cc2c(cc1OC)[C@@H](c1ccc3c(c1)OCO3)C(C)[C@@H](C)C2=O (some centres undefined),outcome,[1],inactive
same,Potency,[12],inactive
same,Potency,[2],inactive
same,Potency,[13],inactive
same,Potency,[3],inactive
same,Potency,[4],inactive
same,Potency,[5],inactive
same,Potency,[6],9330 nM (active)
same,outcome,[7],inactive
same,outcome,[8],inactive
same,Potency,[9],inactive
same,Potency,[10],inactive
same,Potency,[11],inactive
COC(=O)[C@@]1(C)CCC[C@]2(C)c3cc(OC)ccc3CC[C@@H]12,outcome,[1],inactive
same,Potency,[12],inactive
same,Potency,[2],inactive
same,Potency,[13],inactive
same,Potency,[3],inactive
same,Potency,[4],inactive
same,Potency,[5],inactive
same,outcome,[7],inactive
same,outcome,[8],inactive
same,Potency,[9],inactive
same,Potency,[10],inactive
same,Potency,[11],inactive
CC1=C[C@H]2[C@H]3C(=O)C(c4ccc(O)cc4)=C[C@@]3(c3ccc(O)cc3)[C@@H]1C(=O)[C@]2(C)O,outcome,[1],inactive
same,Potency,[12],inactive
same,Potency,[2],inactive
same,Potency,[13],inactive
same,Potency,[3],inactive
same,Potency,[4],inactive
same,Potency,[5],inactive
same,Potency,[6],inactive
same,outcome,[7],inactive
same,outcome,[8],inactive
same,Potency,[9],inactive
same,Potency,[10],inactive
same,Potency,[11],inactive
C/C(=C\[C@H](C)C(=O)C[C@H](O)CC1CC(=O)NC(=O)C1)[C@@H]1OC(=O)CCCC/C=C/[C@@H](O)C[C@@H]1C,outcome,[1],inactive
same,Potency,[12],inactive
same,Potency,[2],inactive
same,Potency,[13],inactive
same,Potency,[3],inactive
same,Potency,[4],inactive
same,Potency,[5],inactive
same,Potency,[6],inactive
same,outcome,[7],inactive
same,outcome,[8],inactive
same,Potency,[9],inactive
same,Potency,[10],34300 nM (active)
same,Potency,[11],inactive
CN1CCc2cc3c(c4c2C1(C)C(=O)c1cc(O)ccc1-4)OCO3 (centres undefined),outcome,[1],inactive
same,Potency,[12],inactive
same,Potency,[2],inactive
same,Potency,[13],inactive
same,Potency,[3],inactive
same,Potency,[4],inactive
same,outcome,[7],inactive
same,outcome,[8],inactive
same,Potency,[9],inactive
same,Potency,[10],inactive
same,Potency,[11],inactive
C=C1C[C@H]2O[C@@H]3[C@@H]4[C@H](CC[C@@](C)(O)[C@@H]42)[C@H](C)COC3(C)[C@@H](OC(=O)CCCCCCC)C[C@H]1O (some centres undefined),outcome,[1],inactive
same,Potency,[12],inactive
same,Potency,[2],inactive
same,Potency,[13],inactive
same,Potency,[3],inactive
same,Potency,[4],inactive
same,Potency,[6],inactive
same,outcome,[7],inactive
same,outcome,[8],inactive
same,Potency,[9],inactive
same,Potency,[11],inactive
C[C@H]1CCC2(OC1)O[C@H]1C[C@H]3[C@@H]4CC(=O)[C@]5(O)C[C@H](O)CC[C@@]5(C)[C@H]4CC[C@@]3(C)[C@H]1[C@H]2C (some centres undefined),outcome,[1],inactive
same,Potency,[12],inactive
same,Potency,[2],inactive
same,Potency,[13],inactive
same,Potency,[3],inactive
same,Potency,[4],inactive
same,Potency,[5],inactive
same,outcome,[7],inactive
same,outcome,[8],inactive
same,Potency,[9],inactive
same,Potency,[10],24300 nM (active)
same,Potency,[11],inactive
O=C(/C=C/c1ccc(CN(CCO)CCc2c[nH]c3ccccc23)cc1)NO,Potency,[14],186 nM (active)
same,Potency,[15],132 nM (active)
same,Potency,[16],132 nM (active)
same,Potency,[17],inactive
same,Potency,[18],inactive
same,Potency,[19],174 nM (active)
same,Z-AUC,[19]; [21],-1.35
same,Z-AUC,[19]; measured here: PEO4 Z-AUC,-1.27
same,Potency,[20],198 nM (active)
same,"activity change, negative = inhibition",[20],-12.6% (inactive)
C/C1=C/[C@@H](C)[C@H](O)C/C=C/CC/C=C/C(=O)O[C@@H]1[C@H](C)C(=O)CCCC1CC(=O)NC(=O)C1,outcome,[1],inactive
same,Potency,[12],inactive
same,Potency,[2],inactive
same,Potency,[13],inactive
same,Potency,[3],inactive
same,Potency,[4],inactive
same,Potency,[5],inactive
same,Potency,[6],inactive
same,outcome,[7],inactive
same,outcome,[8],inactive
same,Potency,[9],inactive
same,Potency,[10],inactive
same,Potency,[11],inactive
O=C(/C=C\n1cnc(-c2cc(C(F)(F)F)cc(C(F)(F)F)c2)n1)NNc1cnccn1,Potency,[14],7390 nM (active)
same,Potency,[15],2630 nM (active)
same,Potency,[16],2090 nM (active)
same,Potency,[17],inactive
same,Potency,[18],inactive
same,Z-AUC,[19],-0.586 (inactive)
same,Z-AUC,[19]; [21],-2.16
same,Z-AUC,[19]; measured here: PEO4 Z-AUC,-1.63
same,Potency,[20],625 nM (active)
same,"activity change, negative = inhibition",[20],-1.81% (inactive)
C=C1C(=O)O[C@H]2[C@H]1CCC(C)=C1CC[C@@](C)(O)[C@@H]12,outcome,[1],inactive
same,Potency,[12],inactive
same,Potency,[2],inactive
same,Potency,[13],inactive
same,Potency,[3],inactive
same,Potency,[4],inactive
same,Potency,[6],inactive
same,outcome,[8],inactive
same,Potency,[9],27300 nM (active)
same,Potency,[10],9680 nM (active)
same,Potency,[11],inactive
CC[C@@H]1[C@H](C)[C@H](c2cc(OC)c(OC)cc2OC)[C@@H](C)[C@H](c2cc(OC)c(OC)cc2OC)[C@]12C=C(OC)C(=O)C=C2OC,outcome,[1],inactive
same,Potency,[12],inactive
same,Potency,[13],inactive
same,Potency,[4],inactive
same,Potency,[5],inactive
same,Potency,[6],inactive
